Cardio protect: protects H9c2 cardiomyocytes from peroxide injury; H2O2 injury protection, ATPLite, 2 h; protection from H2O2 cell death, % at 20 µM; 0.63% of 360,000 active; AID 588492;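 active = compounds giving at least 50% protection of heart cells from peroxide-induced death in the single-dose screen, raw or plate-pattern-corrected value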;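 also: 0% = DMSO wells with peroxide and 100% = DMSO wells without peroxide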
HDAC3 inh: blocks human histone deacetylase 3 | AID 2718 | recombinant HDAC3, fluorogenic peptide/trypsin coupled, fluorescence | inhibition, % at 8.3 µM | 0.15% of 320,000 active | O15379; in the data active = inhibition above about 26%, passing the limit was not always enough; inconclusive = no clear call, values can overlap the other calls
Neddylation inh: inhibitors of human cullin neddylation | P61081+Q13564 | TR-FRET cullin neddylation, biochemical | inhibition, % at 25 µM | 0.58% of 360,000 active | AID 651699; in the data active = inhibition above about 36%
GRK2 inh: blocks RNA aptamer binding to human GRK2. P25098. 0.59% of 330,000 active. bead flow cytometry, FAM-aptamer displacement from GRK2. inhibition of aptamer binding, % at 10 µM;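 active = inhibition of aptamer binding above 40%, roughly 3 SD of noise, on plates passing a quality check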;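 also: median bead fluorescence of bound FAM aptamer so fluorescent compounds give negative values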
Target sequence (P25098 whole entry, looked up): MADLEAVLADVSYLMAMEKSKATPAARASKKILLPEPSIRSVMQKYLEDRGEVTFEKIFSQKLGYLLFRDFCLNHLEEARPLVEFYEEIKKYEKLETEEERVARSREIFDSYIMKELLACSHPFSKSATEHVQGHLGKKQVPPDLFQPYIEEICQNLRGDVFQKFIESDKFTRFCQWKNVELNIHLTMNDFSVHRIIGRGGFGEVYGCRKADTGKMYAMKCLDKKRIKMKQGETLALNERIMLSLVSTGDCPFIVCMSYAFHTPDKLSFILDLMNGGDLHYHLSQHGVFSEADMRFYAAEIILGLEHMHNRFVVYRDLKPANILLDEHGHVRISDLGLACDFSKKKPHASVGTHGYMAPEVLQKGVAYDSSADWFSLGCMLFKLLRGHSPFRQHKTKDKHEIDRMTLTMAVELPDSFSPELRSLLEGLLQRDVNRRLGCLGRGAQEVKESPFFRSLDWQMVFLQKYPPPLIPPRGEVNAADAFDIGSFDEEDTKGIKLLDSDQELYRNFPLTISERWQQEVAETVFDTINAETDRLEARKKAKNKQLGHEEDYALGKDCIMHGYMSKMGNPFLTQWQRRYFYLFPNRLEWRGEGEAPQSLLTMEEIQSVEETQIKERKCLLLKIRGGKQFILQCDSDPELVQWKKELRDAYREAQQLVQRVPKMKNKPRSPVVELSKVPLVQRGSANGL
GRK2 CP1: confirmation of human GRK2 inhibitors displacing RNA aptamer; 4% of 2,000 active; AID 504451; shares compounds with GRK2 inh; bead-bound GRK2, FAM-aptamer displacement, flow cytometry; aptamer displacement, % at 10 µM;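 active = aptamer displacement above 40%, near three times the noise of non-fluorescent compounds, on plates passing quality checks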;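 also: negative values mostly reflect intrinsic compound fluorescence rather than true enhancement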
FAM quench CP1: counter-screen for GRK2 aptamer inhibitors: fluorescent aptamer quenchers. shares compounds with GRK2 inh. Carboxyfluorescein RNA aptamer on beads, flow cytometry quenching; hits give low values. fluorescence response (% of DMSO), % at 10 µM. 2,000 tested, under 10 active;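 active = compounds that quench the bead-bound fluorescent RNA probe, cutting fluorescence to under half of the solvent control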;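 also: counterscreen run without GRK2 so only probe quenching by compound is measured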
GRK2 CP2: human GRK2 inhibition confirmation, cherry pick 2; shares compounds with GRK2 inh; bead-bound GRK2, FAM-aptamer displacement, flow cytometry; inhibition of aptamer binding, % at 10 µM; 360 tested, under 10 active;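 active = inhibition of aptamer binding above 40%, about triple the noise seen with nonglowing compounds, on plates passing quality control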;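 also: negative values mostly come from compounds that fluoresce themselves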
FAM quench CP2: aptamer fluorescence quenching in GRK2 counter-screen. fluorescence response vs DMSO, % at 10 µM. carboxyfluorescein RNA aptamer beads, flow cytometry quenching; hits give low values. 360 tested, under 10 active. shares compounds with GRK2 inh;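 active = response vs DMSO under 50%, meaning signal dropped by over half, treated as fluorescence quencher; inconclusive = no clear call, values can overlap the other calls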;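 also: labelled aptamer on streptavidin beads without GRK2 as a quench counter-screen; 100% = bead fluorescence of DMSO wells and lower means quenching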
Starred values were filed as active, the others as inactive; ? = inconclusive; · = no result given. A selection: hits, their analogues and other compounds. The true share with any hit is near 1.8%.

SMILES	Cardio protect	HDAC3 inh	Neddylation inh	GRK2 inh	GRK2 CP1	FAM quench CP1	others
CN1c2ccccc2C(C)(C)C12C=Nc1c(ccc3ccccc13)O2 (stereo unspecified)	-12	-3	21	2	·	·
O=C(O)CC/C(=C\c1ccc(N2CCCC2)c([N+](=O)[O-])c1)c1nc2ccccc2s1	2	6	-29	71*	-5	100
O=C(NCc1ccccn1)C1CCCN(Cc2cnn(-c3ccccc3)c2-n2cccc2)C1 (stereo unspecified)	11	-8	-2	0	1	102
COc1ccccc1C(=O)NCC(=O)N/N=C/c1cccc(Cl)c1	-3	9	-9	6	·	·
Cc1cc(F)ccc1NC(=O)c1cc(S(=O)(=O)N2CCc3ccccc32)cn1C	-11	·	-2	73*	-4	102
CCOC(=O)CC(NS(=O)(=O)c1ccc(OC)c(OC)c1)c1cccc([N+](=O)[O-])c1 (stereo unspecified)	2	5	-12	0	·	·
NC(=O)[C@@H]1CCCNc2c(I)cc([N+](=O)[O-])cc2C(=O)N[C@@H](CCC(=O)O)C(=O)N[C@@H](CO)C(=O)N1	6	11	-21	88*	-15	129
CCCc1ccc(OCc2ccc(C(=O)N3CCN(c4ccccn4)CC3)o2)c(OC)c1	-17	-9	4	47*	2	96
Nc1c(C(=O)CSc2nncn2-c2ccccc2)c(=O)[nH]c(=O)n1C1CC1	-3	?	-22	61*	-1	95
Cc1ccc(-c2ccc(CN3C(C)C(=O)N(Cc4cn(Cc5ccco5)nn4)CCS3(=O)=O)cc2)c(C)c1 (stereo unspecified)	-4	·	3	·	·	·
CCOc1ccccc1NC(=O)NCc1ccc2c(c1)OCO2	-1	2	-10	2	·	·
NC(=O)CSc1nnc(-c2ccc(S(=O)(=O)N3CCCC3)cc2)o1	4	-1	15	45*	-1	81
COc1ccc(NC(=O)CSc2ccc3nnc(-c4ccccn4)n3n2)c(OC)c1	5	-7	-8	0	·	·
Cc1cc(Br)ccc1SCC(=O)OCC(=O)NCc1ccco1	-2	1	5	52*	25	100
COc1ccccc1Oc1cc(-n2nc(C)cc2C)ncn1	-1	0	0	82*	·	·	GRK2 CP2=8;FAM quench CP2=100
CN(CC(=O)Nc1ccc(N2CCOCC2)cc1)C(=O)CCNC(=O)c1ccccc1Cl	5	2	7	1	·	·
Cc1ccc(CN2CCN(Cc3cnc(N4CCOCC4)s3)CC2CCO)o1 (stereo unspecified)	-5	-1	7	72*	2	95
CCCCCCn1c(CN2CCCCC2CC)nc2c1c(=O)n(C)c(=O)n2C (stereo unspecified)	-12	·	6	3	-17	91
CCN(CC)S(=O)(=O)c1ccc(N2CCOCC2)c(NC(=O)CC23CC4CC(CC(Br)(C4)C2)C3)c1	-2	3	-54	100*	·	·	GRK2 CP2=0;FAM quench CP2=96
Cc1ccc([N+](=O)[O-])cc1NC(=S)NC(=O)c1cccs1	-3	-9	2	62*	·	·	GRK2 CP2=5;FAM quench CP2=99
COC(=O)[C@H](Cc1ccccc1)NC(=O)N1CCN(c2ccccc2)CC1	1	11	5	4	·	·
COc1ccc(Cn2c(=O)sc3ccccc32)cc1	-1	12	7	3	·	·
c1ccc(-c2nc(NCC3CC3)nc3ccsc23)cc1	-3	·	·	·	·	·
O=C(NCC1OCCc2ccccc21)c1ccc(NC(=O)c2ccccc2Cl)cc1 (stereo unspecified)	38	·	-89	47*	·	·	GRK2 CP2=-3;FAM quench CP2=101
CCc1cc(-c2nnn(CCC3COCCO3)c2CC)cc(CC)c1-c1cn(Cc2ccc3ccccc3c2)nn1 (stereo unspecified)	-28	·	-2	·	·	·
SMILES	Cardio protect	HDAC3 inh	Neddylation inh	GRK2 inh	GRK2 CP1	FAM quench CP1	others
O=C(Cc1ccc(-n2cccc2)cc1)NC1CCCCC1	-3	2	0	45*	-2	95
Cc1cc(C)c(C(=O)Nc2ccc(S(=O)(=O)Nc3onc(C)c3C)cc2)c(C)c1	2	·	-4	37	-5	98
Cc1cccc2c1cnn2C(=O)CCC(=O)N1CCC(C)CC1	13	3	-5	70*	-2	95
N#Cc1c(-c2ccccc2)cc(-c2ccccc2)[nH]c1=O	1	-6	-46	60*	·	·	GRK2 CP2=4;FAM quench CP2=100
O=C(/C=C/c1ccccc1)c1ccccc1	-13	2	-8	3	·	·
Cc1ccc(C)c(NC(=O)CCN2C(=O)c3ccccc3C2=O)c1	0	-1	-11	0	·	·
COc1ccc2cc(C(=O)C3CCCN(C(=O)c4cnccn4)C3)ccc2c1 (stereo unspecified)	1	-24	·	0	·	·
O=C1COc2ccc(C(=O)COC(=O)/C=C/c3ccc(Br)o3)cc2N1	-4	4	-12	57*	2	93
CSc1c(CC(=O)Nc2ccccc2C(F)(F)F)n(Cc2ccccc2)c2ccccc12	-1	-6	2	100*	·	·	GRK2 CP2=-3;FAM quench CP2=101
CCN(CC)CCN(CC)Cc1ccccc1Br	-4	-1	1	99*	2	101
O=C(CSc1cccc2cccc(Cl)c12)NCc1cccs1	-8	-3	-46	2	·	·
COC(=O)c1ccccc1NC(=O)CCS(=O)(=O)c1ccc(Br)cc1	-3	·	1	·	·	·
O=C(CCN1CCCCC1)N1CCc2c([nH]c3ccccc23)C1c1cccnc1 (stereo unspecified)	11	·	-9	·	-3	105
CCC(C)[C@H](NC(=O)C1CC(=O)N(c2ccc(OC)cc2)C1)C(=O)N1CCCCC1 (stereo partly specified)	9	-8	1	2	·	·
O=C(CCNC(=O)c1ccc(Cl)cc1)Nc1ncccc1O	0	-5	-2	77*	·	·	GRK2 CP2=-18;FAM quench CP2=99
CC(C)C(c1nnnn1C(C)(C)C)N1CCOCC1 (stereo unspecified)	13	-8	-4	47*	-4	96
Cc1cc2cc(CN(CC3CCCO3)C(=S)Nc3ccccc3)c(=O)[nH]c2cc1C (stereo unspecified)	8	9	-44	0	·	·
O=C(COc1nsnc1N1CCOCC1)Nc1ccc(Br)cc1	0	0	6	0	·	·
CC1CC(C)CN(S(=O)(=O)N2CCCC(C(=O)NCc3ccccc3Cl)C2)C1 (stereo unspecified)	-1	-1	-1	0	-5	92
O=C(OCC(=O)N1CCN(C(=O)c2ccco2)CC1)c1ccccc1	8	·	0	78*	-3	111
C[C@H](CO)N1C[C@H](C)[C@@H](CN(C)C(=O)Nc2ccc(C(F)(F)F)cc2)Oc2c(NC(=O)Nc3ccc(C(F)(F)F)cc3)cccc2C1=O	-12	?	-27	6	·	·
COc1cccc(N2CC(C(=O)Nc3ccc(C(=O)OC(C)C)cc3)CC2=O)c1 (stereo unspecified)	3	-1	5	73*	1	101

Compound activity from PubChem BioAssay.
